Laboratory results from PubChem BioAssay (Tox21).
“And” between values parts separate entries of the source, which are not always exact repeats. Identical values can stand only once. Results filed as inconclusive are left out. Where a structure was tested more than once in an assay, its records may differ in their call. The source made the active and inactive calls. Unless noted, calls follow the shape of the dose curve; as a rule, active = well fitted curve in the direction sought with a large enough effect in the repeat runs; inconclusive = weak or mixed curves; inactive = no such curve, though single readings can be large; an effect the other way counts as inactive or inconclusive.

Key:
[1] = qHTS assay to identify small molecule agonists of the estrogen receptor alpha (ER-alpha) signaling pathway in the presence of an antagonist - cell viability counter screen (AID 1259386);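 also: cells exposed to compounds for 22 h at 37 °C before the viability read; nearly all actives have a fitted effect of over 30% in size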; also: potency is read from the fitted curve at half-maximal effect; as to activity change, negative = cytotoxicity: series mostly up to about 92 µM
Summary of the method: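 ICI-182,780 at 10.0nM final accompanies the compound titration (15 concentrations, 22hr, 37C) on VM7Luc4E2 cells. The CellTiter-Fluor fluorescence readout runs in the same wells as the luciferase assay.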

[2] = biological target: Progesterone receptor (Homo sapiens) (UniProt P06401); assay: qHTS assay to identify small molecule agonists of the progesterone receptor (PR) signaling pathway (AID 1346784; calls by dose curve; also: nearly all actives have a fitted effect of over 30% in size)
Progesterone receptor (Homo sapiens), sequence (P06401 whole entry, looked up): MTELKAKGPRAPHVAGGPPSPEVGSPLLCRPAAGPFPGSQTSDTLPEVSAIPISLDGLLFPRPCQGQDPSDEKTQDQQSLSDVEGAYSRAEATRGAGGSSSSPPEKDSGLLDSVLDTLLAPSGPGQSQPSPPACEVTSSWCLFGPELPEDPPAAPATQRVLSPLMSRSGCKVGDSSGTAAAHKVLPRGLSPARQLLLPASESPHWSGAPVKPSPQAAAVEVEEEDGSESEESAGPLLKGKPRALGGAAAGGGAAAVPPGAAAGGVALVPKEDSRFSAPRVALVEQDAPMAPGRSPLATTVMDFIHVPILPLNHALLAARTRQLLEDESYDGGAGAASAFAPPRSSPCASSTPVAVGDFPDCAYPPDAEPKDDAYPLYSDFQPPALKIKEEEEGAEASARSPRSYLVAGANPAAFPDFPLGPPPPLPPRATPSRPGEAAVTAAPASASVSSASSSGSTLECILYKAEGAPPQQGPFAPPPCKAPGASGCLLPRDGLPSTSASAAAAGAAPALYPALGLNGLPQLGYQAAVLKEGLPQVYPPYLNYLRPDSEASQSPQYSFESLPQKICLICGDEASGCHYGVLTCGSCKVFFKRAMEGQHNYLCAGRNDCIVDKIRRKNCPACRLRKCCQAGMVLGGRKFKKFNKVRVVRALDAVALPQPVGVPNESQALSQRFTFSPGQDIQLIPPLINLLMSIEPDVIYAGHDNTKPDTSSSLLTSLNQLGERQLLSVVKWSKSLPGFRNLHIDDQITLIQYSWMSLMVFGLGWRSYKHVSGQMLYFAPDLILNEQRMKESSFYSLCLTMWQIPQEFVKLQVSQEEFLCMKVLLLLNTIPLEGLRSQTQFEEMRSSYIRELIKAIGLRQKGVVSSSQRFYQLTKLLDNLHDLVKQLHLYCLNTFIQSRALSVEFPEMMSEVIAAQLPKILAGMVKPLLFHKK
Summary of the method: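 Fluorescence from LiveBLAzer B/G FRET substrate cleavage (2 hr, RT) reported PR activation in PR-UAS-bla HEK 293T cells treated 16 hr at 37C/5% CO2 with compounds; medium contained 2% charcoal-stripped FBS.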

[3] = biological target: Progesterone receptor (Homo sapiens) (UniProt P06401); assay: qHTS assay to identify small molecule antagonists of the progesterone receptor (PR) signaling pathway (AID 1346795; active = well fitted inhibition curve with a large enough effect in the signal ratio in the repeat runs, not every such curve was filed as active; the % refers to the signal ratio; also: potency is read from the fitted curve at half-maximal effect)
Summary of the method: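 Fluorescence intensity measured 2 hr after adding beta-lactamase FRET substrate to PR-UAS-bla HEK293T cells that had been co-treated 16 hr with compound and 1 nM R5020 (final concentration) in 2% charcoal-stripped FBS.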

[4] = qHTS assay to identify small molecule antagonists of the progesterone receptor (PR) signaling pathway - cell viability counter screen (AID 1346798); also: series mostly up to about 92 µM; nearly all actives have a fitted effect of over 50% in size
Summary of the method: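 CellTiter-Glo luminescence; PR-UAS-bla HEK293T, 3,000 cells/well; compound + R5020, 16 hr, 37C/5% CO2; 30 min RT before read.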

[5] = qHTS assay to identify small molecule agonists of the progesterone receptor (PR) signaling pathway - cell viability counter screen (AID 1346799; calls by dose curve; also: nearly all actives have a fitted effect of over 45% in size)
Summary of the method: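 In parallel with the beta-lactamase readout, cytotoxicity toward PR-UAS-bla HEK293T cells was measured by CellTiter-Glo luminescence following 16 hr compound incubation in 2% charcoal-stripped FBS medium.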

[6] = qHTS assay to identify small molecule antagonists of the TGF-beta/Smad signaling pathway - cell viability counter screen (AID 1346824); also: nearly all actives have a fitted effect of over 50% in size
Summary of the method: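 SBE-bla HEK 293T cells, incubated overnight, then compound plus 0.25 ng/mL TGF-beta1 (stock added) for 5 hr at 37 C. Viability was read in the same wells by CellTiter-Glo luminescence after 30 min at room temperature.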

[7] = qHTS assay to identify small molecule agonists of the TGF-beta/Smad signaling pathway - cell viability counter screen (AID 1346829); also: nearly all actives have a fitted effect of over 45% in size; also: potency is read from the fitted curve at half-maximal effect; as to activity change, negative = cytotoxicity: top concentration of the series differs between compounds
Summary of the method: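 Tox21 qHTS format: SBE-bla HEK 293T cells treated with DMSO-dissolved compounds for 5 hr; CellTiter-Glo luminescence after 30 min at room temperature.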

[8] = qHTS assay to identify small molecule agonists of the TGF-beta/Smad signaling pathway (AID 1346859; active = well fitted activation curve with a large enough effect in the signal ratio in the repeat runs, not every such curve was filed as active; the % refers to the signal ratio; also: series mostly up to about 77 µM)
Summary of the method: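 After overnight seeding, SBE-bla HEK 293T cells are dosed with compounds in DMSO and kept 5 hr at 37 C, 5% CO2. LiveBLAzer-type FRET substrate is then applied for 2 hr at room temperature.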

[9] = biological target: Thyrotropin-releasing hormone receptor (Homo sapiens) (UniProt P34981); assay: qHTS assay to identify small molecule agonists of the thyrotropin-releasing hormone receptor (TRHR) signaling pathway (AID 1346891; calls by dose curve;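 also: HEK293 cells expressing TRHR with calcium dye readout; series mostly up to about 58 µM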)
Thyrotropin-releasing hormone receptor (Homo sapiens), sequence (P34981 whole entry, looked up): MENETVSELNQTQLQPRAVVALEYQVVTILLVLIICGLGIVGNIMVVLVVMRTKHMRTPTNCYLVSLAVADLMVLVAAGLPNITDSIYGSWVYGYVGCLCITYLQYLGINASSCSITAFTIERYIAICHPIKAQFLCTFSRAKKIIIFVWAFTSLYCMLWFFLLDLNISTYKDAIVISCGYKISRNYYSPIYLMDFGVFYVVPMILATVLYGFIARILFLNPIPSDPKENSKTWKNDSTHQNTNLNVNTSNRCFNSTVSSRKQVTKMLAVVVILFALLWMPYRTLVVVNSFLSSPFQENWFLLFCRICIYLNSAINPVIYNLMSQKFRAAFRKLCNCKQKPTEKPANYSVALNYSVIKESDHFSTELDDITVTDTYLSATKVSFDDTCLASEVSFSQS
Summary of the method: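 Compounds were tested as agonists at 15 concentrations, in triplicate, on TRHR-Hek293 cells; calcium-sensitive dye fluorescence was recorded for 3 min following addition.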

[10] = Human pregnane X receptor (PXR) small molecule agonists, qHTS cell viability counter screen (AID 1346977); also: nearly all actives have a fitted effect of over 50% in size; also: potency is read from the fitted curve at half-maximal effect
Summary of the method: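 Viability counter screen: CellTiter-Fluor signal in PXR-Luc HepG2 cells, 24hr compound exposure, 37C, 5% CO2.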

[11] = Caspase-3/7 induction in HepG2 cells by small molecules, qHTS assay (AID 1346978); also: nearly all actives have a fitted effect of over 15% in size
Summary of the method: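 Wild-type HepG2 cells, 2,000/well, settled 5 hr at 37 C and 5% CO2, then compound-treated for 17 hr; caspase-3/7 activity read by luminescent Caspase-Glo 3/7 after 30 min at room temperature.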

[12] = Caspase-3/7 induction in CHO-K1 cells by small molecules, qHTS cell viability counter screen (AID 1346979); also: nearly all actives have a fitted effect of over 35% in size
Summary of the method: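 Viability readout by fluorescence (CellTiter-Fluor) on wild-type CHO-K1 cells exposed for 16hr at 37C and 5% CO2 to compounds delivered in DMSO; reagent incubated 1hr before reading.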

[13] = Caspase-3/7 induction in CHO-K1 cells by small molecules, qHTS assay (AID 1346980); also: nearly all actives have a fitted effect of over 15% in size
Summary of the method: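 Wild-type CHO-K1 cells exposed to compounds for 17hr at 37 C, 5% CO2. Caspase-3/7 activity then measured by Caspase-Glo 3/7 luminescence after 30min at room temperature.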

[14] = biological target: Nuclear receptor subfamily 1 group I member 2 (Homo sapiens) (UniProt O75469); assay: Human pregnane X receptor (PXR) small molecule agonists, qHTS assay (AID 1346982); also: nearly all actives have a fitted effect of over 35% in size; also: potency is read from the fitted curve at half-maximal effect
Nuclear receptor subfamily 1 group I member 2 (Homo sapiens), sequence (O75469 whole entry, looked up): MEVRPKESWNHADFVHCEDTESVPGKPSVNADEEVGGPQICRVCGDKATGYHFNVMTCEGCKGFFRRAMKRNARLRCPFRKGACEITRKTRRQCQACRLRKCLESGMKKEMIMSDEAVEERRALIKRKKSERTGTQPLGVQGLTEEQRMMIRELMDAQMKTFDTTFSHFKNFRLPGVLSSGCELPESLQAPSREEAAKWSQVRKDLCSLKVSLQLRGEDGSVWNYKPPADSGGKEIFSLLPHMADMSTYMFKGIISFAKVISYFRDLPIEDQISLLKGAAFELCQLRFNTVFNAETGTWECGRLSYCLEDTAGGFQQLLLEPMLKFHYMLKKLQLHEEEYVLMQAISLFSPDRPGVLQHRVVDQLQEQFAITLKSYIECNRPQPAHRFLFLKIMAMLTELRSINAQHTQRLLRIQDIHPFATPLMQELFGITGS
Summary of the method: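 We seeded PXR-Luc HepG2 cells in assay medium containing 5% charcoal-stripped FBS, added compounds 5 hr later, incubated 24 hr, and read luminescence with ONE-Glo reagent.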

[15] = biological target: Nuclear receptor subfamily 1 group I member 2 (Rattus norvegicus) (UniProt Q9R1A7); assay: Rat pregnane X receptor (rPXR) activation by small molecules, qHTS assay (AID 1346983); conditions: rPXR luciferase reporter cells, One-Glo luminescence, 24 h; max activation: stronger effect = higher value; also: nearly all actives have a fitted effect of over 20% in size
Nuclear receptor subfamily 1 group I member 2 (Rattus norvegicus), sequence (Q9R1A7 whole entry, looked up): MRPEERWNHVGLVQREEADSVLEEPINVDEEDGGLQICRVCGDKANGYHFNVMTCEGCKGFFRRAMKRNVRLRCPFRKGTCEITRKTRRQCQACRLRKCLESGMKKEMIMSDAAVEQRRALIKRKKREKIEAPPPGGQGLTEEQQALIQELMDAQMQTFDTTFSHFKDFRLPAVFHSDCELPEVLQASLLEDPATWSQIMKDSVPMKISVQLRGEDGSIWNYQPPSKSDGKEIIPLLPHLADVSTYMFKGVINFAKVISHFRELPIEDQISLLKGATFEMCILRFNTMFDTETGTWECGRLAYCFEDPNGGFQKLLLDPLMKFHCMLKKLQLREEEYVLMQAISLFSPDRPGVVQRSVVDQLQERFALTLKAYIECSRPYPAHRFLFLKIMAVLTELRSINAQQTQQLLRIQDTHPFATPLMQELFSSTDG
Summary of the method: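 Cell-based rPXR activation assay: rPXR cells, 2,000 per well, rested 5hr at 37 C, then exposed to compounds in DMSO for 24 hr at 37 C. Luciferase activity read by One-Glo luminescence after 30 min at room temperature.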

[16] = biological target: Nuclear receptor subfamily 1 group I member 2 (Homo sapiens) (UniProt O75469); assay: CYP3A4 induction through human pregnane X receptor (PXR) by small molecules, qHTS assay (AID 1346984); also: nearly all actives have a fitted effect of over 40% in size
Summary of the method: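 qHTS, concentration-response format: HepG2 DPX-2 line, PXR/CYP3A4-luc. Exposure 24 h, 37C. Substrate Luciferin-IPA 3uM final, 3 h. Detection One-Glo, 30 min RT.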

[17] = biological target: Nuclear receptor subfamily 1 group I member 2 (Homo sapiens) (UniProt O75469); assay: Human pregnane X receptor (PXR) activation by small molecules, qHTS assay (AID 1346985); also: nearly all actives have a fitted effect of over 40% in size
Summary of the method: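 DPX-2 cells (HepG2 co-transfected with a PXR response element and a CYP3A4-promoter luciferase construct) were seeded at 2,000 per well, rested 5 hr at 37C, then exposed to DMSO-dissolved compounds for 24 hr. Activation was read as luciferase luminescence.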

[18] = biological target: Acetylcholinesterase (Homo sapiens) (UniProt P22303); assay: Acetylcholinesterase (AChE) small molecule antagonists: colormetric cell-based qHTS assay (AID 1347395; calls by dose curve; also: nearly all actives have a fitted effect of over 30% in size)
Acetylcholinesterase (Homo sapiens), sequence (P22303 whole entry, looked up): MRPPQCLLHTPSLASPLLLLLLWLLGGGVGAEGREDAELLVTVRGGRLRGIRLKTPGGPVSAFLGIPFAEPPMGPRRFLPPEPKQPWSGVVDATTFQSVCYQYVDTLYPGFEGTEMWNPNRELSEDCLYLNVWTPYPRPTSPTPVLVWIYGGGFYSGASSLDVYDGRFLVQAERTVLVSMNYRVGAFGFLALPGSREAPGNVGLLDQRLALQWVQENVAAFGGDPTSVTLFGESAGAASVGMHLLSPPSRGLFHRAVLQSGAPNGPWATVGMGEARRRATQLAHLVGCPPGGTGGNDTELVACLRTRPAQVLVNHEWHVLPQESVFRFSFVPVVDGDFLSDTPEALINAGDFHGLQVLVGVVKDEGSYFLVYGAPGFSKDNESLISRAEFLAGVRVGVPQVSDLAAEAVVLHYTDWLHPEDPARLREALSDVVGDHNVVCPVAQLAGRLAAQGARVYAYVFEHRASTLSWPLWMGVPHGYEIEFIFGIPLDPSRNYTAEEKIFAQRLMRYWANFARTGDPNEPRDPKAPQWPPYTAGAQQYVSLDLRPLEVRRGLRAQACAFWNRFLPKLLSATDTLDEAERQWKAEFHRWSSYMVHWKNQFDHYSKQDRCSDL
Summary of the method: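 Homogeneous whole-cell format. SH-SY5Y cells seeded overnight, dosed with compound (30 min, 37 C, 5% CO2), then given DTNB/acetylthiocholine cocktail for 90 min at 37 C; colorimetric signal.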

[19] = biological target: Thyrotropin-releasing hormone receptor (Homo sapiens) (UniProt P34981); assay: qHTS assay to identify small molecule antagonists of the thyrotropin-releasing hormone receptor (TRHR) signaling pathway (AID 1346877; active = well fitted inhibition curve with a large enough effect in the repeat runs, not every such curve was filed as active; also: series mostly up to about 51 µM)
Summary of the method: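 Screening used HEK293 cells engineered with TRHR, with a brief 5 min room-temperature compound exposure preceding addition of TRH to 1 nM. The read-out was kinetic calcium-dye fluorescence, concentration-response from 15 doses in triplicate.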

[20] = Caspase-3/7 induction in HepG2 cells by small molecules, qHTS cell viability counter screen (AID 1346981); also: series mostly up to about 92 µM; nearly all actives have a fitted effect of over 30% in size
Summary of the method: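 Multiplexed with the caspase-3/7 assay: HepG2 cells, 16 hr compound treatment, CellTiter-Fluor viability detection by fluorescence.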
% is scaled to controls: 0 for no effect and ±100 for the full control effect.

CC(C)C(Br)C(=O)NC(N)=O (stereo not given)
inactive: Potency [1] | Potency [2] | Potency [3] | Potency [4] | Potency [5] | Potency [6] | Potency [7] | outcome [8] | Potency [9] | Potency [10] | Potency [11] | Potency [12] | Potency [13] | Potency [14] | max activation [15] -0.856% | Potency [16] | Potency [17] | Potency [18]

c1cc[n+]2c(c1)-c1cccc[n+]1CC2
active: Potency [1] 29.8 µM | Potency [10] 13.3 µM
inactive: Potency [2] | Potency [3] | Potency [4] | Potency [5] | Potency [6] | Potency [7] | outcome [8] | Potency [19] | Potency [9] | Potency [11] | Potency [12] | Potency [20] | Potency [14] | Potency [18]

O=C(Nc1ccc(F)cc1F)c1cccnc1Oc1cccc(C(F)(F)F)c1
inactive: Potency [1] | Potency [2] | Potency [3] | Potency [4] | Potency [5] | Potency [6] | Potency [7] | outcome [8] | Potency [19] | Potency [9] | Potency [10] | Potency [11] | Potency [12] | Potency [13] | Potency [20] | Potency [18]
active: Potency [14] 4.24 µM

CN1[C@@H]2CC[C@H]1CC(O)C2 (stereo not given in full)
inactive: Potency [1] | Potency [2] | Potency [3] | Potency [4] | Potency [5] | Potency [6] | Potency [7] | outcome [8] | Potency [19] | Potency [9] | Potency [12] | Potency [13] | Potency [20] | Potency [14] | Potency [18]

Nc1nc(N)nc(Cl)n1
inactive: Potency [1] | Potency [2] | Potency [3] | Potency [4] | Potency [5] | Potency [6] | Potency [7] | outcome [8] | Potency [19] | Potency [9] | Potency [10] | Potency [12] | Potency [13] | Potency [20] | Potency [14] | Potency [18]

CC(Cc1ccc2c(c1)OCO2)NO (stereo not given)
inactive: Potency [1] | Potency [2] | Potency [3] | Potency [4] | Potency [5] | Potency [6] | Potency [7] | outcome [8] | Potency [19] | Potency [9] | Potency [10] | Potency [11] | Potency [13] | Potency [14] | Potency [18]

BrCCCBr
inactive: Potency [1] | Potency [2] | Potency [3] | Potency [4] | Potency [5] | Potency [6] | Potency [7] | outcome [8] | Potency [19] | Potency [9] | Potency [10] | Potency [11] | Potency [12] | Potency [13] | Potency [14] | Potency [18]

O=[N+]([O-])c1ccc(Cl)c(Cl)c1Cl
inactive: Potency [1] | Potency [2] | Potency [3] | Potency [4] | Potency [5] | Potency [6] | Potency [7] | outcome [8] | Potency [19] | Potency [9] | Potency [10] | Potency [11] | Potency [12] | Potency [20] | Potency [14] | Potency [18]

NC(=O)C(Cl)Cl
inactive: Potency [1] | Potency [2] | Potency [3] | Potency [4] | Potency [5] | Potency [6] | Potency [7] | outcome [8] | Potency [19] | Potency [9] | Potency [10] | Potency [11] | Potency [12] | Potency [13] | Potency [20] | Potency [14] | Potency [18]

O=S(=O)(O)F
active: Potency [14] 53.8 µM
inactive: Potency [1] | Potency [2] | Potency [3] | Potency [4] | Potency [5] | Potency [6] | Potency [7] | outcome [8] | Potency [19] | Potency [9] | Potency [10] | Potency [11] | Potency [12] | Potency [13] | Potency [18]

CCC1(CC)C(=O)N=C(O)NC1=O
inactive: Potency [1] | Potency [2] | Potency [3] | Potency [4] | Potency [5] | Potency [6] | Potency [7] | outcome [8] | Potency [19] | Potency [9] | Potency [10] | Potency [12] | Potency [13] | Potency [20] | Potency [18]

S=C=Nc1ccccc1
active: Potency [14] 63.1 µM
inactive: Potency [1] | Potency [2] | Potency [3] | Potency [4] | Potency [5] | Potency [6] | Potency [7] | outcome [8] | Potency [9] | Potency [10] | Potency [11] | Potency [12] | Potency [13] | Potency [18]

ClC1=C(Cl)[C@]2(Cl)[C@H]3[C@H]([C@@H]4C=C[C@H]3C4)[C@@]1(Cl)C2(Cl)Cl
inactive: Potency [1] | Potency [2] | Potency [4] | Potency [5] | Potency [6] | outcome [8] | Potency [19] | Potency [9] | Potency [20] | Potency [18]
active: Potency [3] 21.7 µM
inactive and 49 µM (active): Potency [7]
34.3 µM (active) and inactive: Potency [14]

Brc1cccc(-c2ccccc2)c1
active: Potency [14] 24.5 µM
inactive: Potency [1] | Potency [2] | Potency [3] | Potency [4] | Potency [5] | Potency [6] | Potency [7] | outcome [8] | Potency [19] | Potency [9] | Potency [10] | Potency [11] | Potency [12] | Potency [13] | Potency [18]

Clc1c(Cl)c(Cl)c(Cl)c(Cl)c1Cl
inactive: activity change, negative = cytotoxicity [1] 1.86% [at 8.39 µM] | activation [2] -0.806% [at 8.39 µM] | activity change, negative = inhibition [3] -1.77% [at 8.39 µM] | activity change, negative = cytotoxicity [4] -0.673% [at 8.39 µM] | activity change, negative = cytotoxicity [5] 14.7% [at 8.39 µM] | viability change, negative = cytotoxic [6] 1.21% [at 6.97 µM] | activity change, negative = cytotoxicity [7] 6.4% [at 6.97 µM] | activation [8] -0.619% [at 6.97 µM] | activity, negative = inhibition [19] 0.118% [at 4.65 µM] | activation [9] -0.641% [at 5.23 µM] | activity change, negative = cytotoxicity [12] 0.636% [at 8.39 µM] | activation [14] -14.4% [at 8.39 µM] | activity, negative = inhibition [18] -1.38% [at 10.5 µM]

[O]=[Cr][O][Cr]=[O]
inactive: Potency [1] | Potency [2] | Potency [3] | Potency [4] | Potency [5] | Potency [6] | Potency [7] | outcome [8] | Potency [9] | Potency [10] | Potency [11] | Potency [12] | Potency [13] | Potency [20] | Potency [14] | Potency [18]
